PubChem BioAssay (Tox21)
Results filed as inconclusive are left out. Activity calls are given as the source filed them. The call rests on the fitted dose curve; in most records, active means well fitted activation curve with a large enough effect in the repeat runs; inconclusive means weak or mixed curves; inactive means flat fitted curve, though single readings scatter.

experiment: A CellTox Green Cytotoxicity Assay to monitor cytotoxicity in HEK293 cells - 24 hour (AID 1224875); details: CellTox Green fluorescence; series mostly up to 76.8 µM; activity change: at the top concentration; further: nearly all actives have a fitted effect of over 45% in size
In short: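 Cytotoxicity was tracked continuously in HEK293 cells by a DNA-binding dye excluded from viable cells. Compounds were transferred in DMSO 5 h after seeding; fluorescence was recorded at intervals up to 40 h.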
On the % scale 0 is the no-effect control and ±100 the full control effect.

| SMILES | activity change |
| --- | --- |
| CC(=O)CCC1=C(C)CCCC1(C)C | 23.2% (inactive) |
| CNCCS(=O)(=O)O | 3.45% (inactive) |
| CC1=NN(c2ccc(S(=O)(=O)O)cc2)C(=O)C1 | 1% (inactive) |
| C=CCOC(=O)CCCCCC | 3.84% (inactive) |
| CCO | -14.3% (inactive) |
| Cc1ccc2c(c1)C(=O)c1ccccc1C2=O | -7.17% (inactive) |
| CC(C)COC(=O)c1ccccc1 | 17% (inactive) |
| NCC1(Cc2noc(=O)[nH]2)CCCCC1 | -0.126% (inactive) |
| Cc1ccnc(N)c1 | -4.32% (inactive) |
| CCn1cc(C(=O)O)c(=O)c2cnc(N3CCCC3)nc21 | 4.09% [at 6.97 µM, active compounds read high] (inactive) |
| CCC[C@@H]1C[C@@H](C(=O)N[C@@H]([C@H]2O[C@H](SC)[C@H](O)[C@@H](O)[C@H]2O)[C@@H](C)O)N(C)C1 | 1.89% [at 35.3 µM, active compounds read high] (inactive) |
| C=CC(=O)OCC1CCCO1 (stereo not drawn) | -2.44% (inactive) |
| C=C(C)[C@@H]1CC=C(C)CC1 | -8.58% (inactive) |
| Cc1ccc(C(C)NC(=O)[C@@H](NC(=O)OC(C)C)C(C)C)cc1 (stereo partly drawn) | -4.89% (inactive) |
| CCOC(CN1CCN(CC(C)C(=O)c2ccccc2)CC1)c1ccccc1 (stereo not drawn) | -4.62% [at 15.8 µM, active compounds read high] (inactive) |
| COS(=O)(=O)O | -8.55% (inactive) |
| CC(C)OC(=O)CCC(=O)OC(C)C | -5.63% (inactive) |
| O=C(O)CNC(=O)CNC(=O)CNC(=O)CSC(=O)c1ccccc1 | 5.02% [at 35.3 µM, active compounds read high] (inactive) |
| CCc1occc(=O)c1O | 3.54% (inactive) |
| CC(C)NCC(O)c1ccc2ccccc2c1 (stereo not drawn) | 15.2% [at 35.3 µM, active compounds read high] (inactive) |
| COc1cc(/C=C/C(N)=O)cc(OC)c1OC | 0.859% [at 35.3 µM, active compounds read high] (inactive) |
| CC(C)[C@H]1CC[C@H](C)C[C@@H]1O | 0.955% (inactive) |
| O=C(O)[C@H](O)c1ccccc1 | -39.7% [at 35.3 µM, active compounds read high] (inactive) |
